HepG2 viability: HepG2 cytotoxicity, counter-screen for TGF-b inhibitors | HepG2 CAGA-GFP viability, ATP luminescence, 18 h | Potency, µM (highest dose often 46.1 µM), usual class: cytotoxic | 410,000 tested, 0.76% active | AID 588856
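CellTiter-Glo luminescence gave cytotoxicity after 18 hours at 37 degrees C. The cells were HepG2 CAGA-GFP in 1% FBS DMEM, stimulated with 500 pg/mL TGF-beta after compound addition. %Activity was normalised to no-cell wells (complete cell-killing) and DMSO (no toxicity), and curves were fitted and classified.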
IL1B secr inh: inhibitors of inflammasome signaling (IL-1 beta secretion) | THP-1 LPS/ATP IL-1B secretion, AlphaLISA, 16 h; stronger effect = lower value | activity change, % at 57.5 µM | 360,000 tested, 4.7% active; in the data active = activity change below about -50%; inconclusive = mostly about -30% to -49%
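Secreted IL-1B measured by AlphaLISA bead assay after 16 h compound exposure of THP-1 cells; compounds (final up to 57.5 uM) added 1 h before LPS (250 ng/mL) and ATP (1.25 mM) stimulation; lower signal means less secretion.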
TGFb inhibitor: inhibitors of TGF-b signaling; Potency, µM (titrated, usually from 46.1 µM), most hits filed as inhibitors; 410,000 tested, 1.2% active; HepG2 CAGA-GFP TGF-b/SMAD3 reporter, GFP fluorescence, 18 h; TGF-beta stimulated, 500 pg/mL final; also: nearly all actives have a fitted effect of over 65% in size
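First, reporter cells (HEPG2 CAGA-GFP) rested 2 h at 37 degrees C. Next, compounds were pinned in and TGF-beta added to 500 pg/mL final. After 18 h, GFP was imaged per cell and summed per well.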
TDP1 block: blocks human tyrosyl-DNA phosphodiesterase 1. Q9NUW8. recombinant TDP1, AlphaScreen DNA substrate cleavage. Potency, µM (highest dose often 130 µM), hits mostly inhibitors. 350,000 tested, 0.28% active; also: nearly all actives have a fitted effect of over 40% in size
Target sequence (Q9NUW8 whole entry, looked up): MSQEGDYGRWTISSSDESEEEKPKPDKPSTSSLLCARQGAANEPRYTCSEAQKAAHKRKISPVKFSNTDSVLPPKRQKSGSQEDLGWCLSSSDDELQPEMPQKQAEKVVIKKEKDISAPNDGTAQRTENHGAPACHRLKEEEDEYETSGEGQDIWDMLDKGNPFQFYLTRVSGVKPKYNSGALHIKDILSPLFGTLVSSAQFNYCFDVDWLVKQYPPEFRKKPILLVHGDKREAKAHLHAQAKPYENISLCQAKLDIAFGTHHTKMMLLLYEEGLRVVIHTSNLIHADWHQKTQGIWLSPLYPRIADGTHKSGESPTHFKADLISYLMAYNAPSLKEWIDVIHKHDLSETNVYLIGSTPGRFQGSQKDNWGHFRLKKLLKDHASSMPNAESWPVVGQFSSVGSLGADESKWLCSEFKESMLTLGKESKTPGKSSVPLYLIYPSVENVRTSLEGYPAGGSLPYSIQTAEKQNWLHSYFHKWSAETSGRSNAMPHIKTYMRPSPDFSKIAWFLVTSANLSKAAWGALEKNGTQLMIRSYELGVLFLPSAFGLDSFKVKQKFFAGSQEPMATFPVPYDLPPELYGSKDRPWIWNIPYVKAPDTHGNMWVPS
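Recombinant E. coli-expressed Tdp1 (1 nM) preincubated with compound 15 min at RT, then 5'-biotin/3'-phosphotyrosine-FITC DNA substrate (15 nM) added for 5 min. AlphaScreen beads (10 ug/ml) added, 10 min RT; tyrosine-FITC cleavage read as signal loss.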
TDP1 cell CPT: DT40-hTDP1 cell growth loss with CPT; chicken DT40 Tdp1-/-;hTDP1 cells + 20 nM CPT, ATP luminescence, 48 h; Potency, µM (highest dose often 46.2 µM), most hits filed as inhibitors; 420,000 tested, 12% active; also: nearly all actives have a fitted effect of over 55% in size
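Chicken DT40 Tdp1-/- cells complemented with human TDP1, 400 cells/well, exposed to compounds plus 20 nM camptothecin for at least 48 h at 37 C; viability read as ATP content by CellTiter-Glo luminescence.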
TDP1 cell noCPT: qHTS for Inhibitors of human tyrosyl-DNA phosphodiesterase 1 (TDP1): qHTS in cells in absence of CPT; AID 686978, 2013; DT40 Tdp1-/- hTDP1 cells, no CPT, ATP luminescence, 48 h; 420,000 tested, 15% active; Potency, µM (series often up to 46.2 µM), hits mostly inhibitors; also: nearly all actives have a fitted effect of over 55% in size
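Compound effects on proliferation are scored in DT40 Tdp1-/-;hTDP1 cells in the absence of CPT. ATP levels (CellTiter-Glo luminescence) are recorded after a ≥48 hr, 37 °C incubation.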
Numbers stand for hits; . = inactive; ? = inconclusive; / = no result given; [ ] = remark or other dose. In the library only some 18% were active in any assay of this set; here they are far more common. Unless noted, calls follow the shape of the dose curve; as a rule, active = well fitted curve in the direction sought with a large enough effect; inconclusive = small, poorly fitted or top-dose-only effect, or another doubt; inactive = no such curve, though single readings can be large; an effect the other way counts as inactive or inconclusive.

SMILES	HepG2 viability	IL1B secr inh	TGFb inhibitor	TDP1 block	TDP1 cell CPT	TDP1 cell noCPT
O=C(c1ccc(CS(=O)c2ccccc2Cl)o1)N1CCN(c2ccccc2F)CC1 (configuration not stated)	.	/	?	.	1.3µM	1.3µM
CCN(c1ccccc1)S(=O)(=O)c1ccc(Cl)c(NC(=O)COC(=O)c2ccc[n+]([O-])c2)c1	.	.	.	.	.	.
O=c1oc2ccccc2cc1-c1csc(NN=C2CCCCC2)n1	.	.	?	.	?	18µM
Cc1ccc(C(=O)CC2(O)C(=O)N(CCc3ccccc3)c3ccc(Br)cc32)o1 (configuration not stated)	.	.	?	.	?	16.4µM
Cc1cc2nc(-c3ccc(OCc4ccccc4C)cc3)cc(C(F)(F)F)n2n1	.	/	.	.	?	16.4µM
NC(=O)CC(NC(=O)c1cccc(Br)c1)c1ccc(N2CCC(Br)CC2)c([N+](=O)[O-])c1 (configuration not stated)	.	.	?	/	21µM	?
Cc1ccc(Nc2nc(CSc3nnc(-c4ccccc4)n3C)cs2)cc1	.	?	.	.	21µM	?
CC(C)(C)c1ccc(C2CC2C(=O)N/N=C\c2cc3ccccc3nc2Cl)cc1 (configuration not stated)	.	.	?	.	?	16µM
COc1ccc(S(=O)(=O)Nc2cc3c(cc2NCc2ccccc2)n(C)c(=O)n3C)cc1OC	.	/	.	.	?	21µM
O=C(c1ccc2nc(N3CCCCC3)sc2c1)N1CCN(Cc2ccc3c(c2)OCO3)CC1	.	.	.	.	?	?
COc1ccccc1CNC(=O)c1cnn2c(C)c(Cc3ccc(F)cc3)c(C)nc12	.	/	.	.	5.8µM	6.5µM
O=C(CN1CCN(Cc2ccccc2Cl)CC1)N/N=C/c1ccccn1	.	.	.	.	?	?
CCN(CC)C(=O)c1ncn(C)c1C(=O)N(CC)CC	.	.	?	.	.	.
Cc1ccc(C)c(N2CCN(C(=O)c3ccc(CS(=O)(=O)c4ccc(Br)cc4)o3)CC2)c1	.	/	?	.	?	?
CN(C)CCCN(Cc1ccccc1)C(=S)Nc1cccc(C(F)(F)F)c1	.	.	?	.	14.6µM	?
O=C(Nc1cccnc1)C1Cc2c(-c3ccco3)ccnc2O1 (configuration not stated)	.	.	.	/	.	?
O=C(NC(=O)N1CCN(c2ccc([N+](=O)[O-])cn2)CC1)c1ccccc1F	.	.	.	/	?	9.2µM
Cc1c(CC(=O)NCCc2ccc(Cl)cc2)c(=O)oc2c(C)c3occ(C(C)(C)C)c3cc12	.	/	.	.	?	21µM
Cc1cc(N2C(=O)Cc3ccccc3C2=O)ccc1C(C)C	.	.	.	/	.	.
Cc1ccccc1C(=O)NC(=S)N(CCO)Cc1ccccc1	.	.	.	/	.	.
Cc1ccc(COc2ccccc2C(=S)N2CCCC2)cc1	.	.	.	.	?	21µM
COc1cccc(CC(=O)Nc2nc(-c3cc(OC)ccc3OC)cs2)c1	.	.	.	.	.	.
Cc1cnc(SCc2ccccn2)nc1C1CCCN(C(=O)c2ccc3c(c2)OCCO3)C1 (configuration not stated)	/	/	/	/	.[9.04 µM]	.
CCn1c(C)c(C)c2cc(C(=O)NCc3ccc(F)cc3)ccc21	.	/	.	.	?	?
COc1cccc(-c2nc3nc(C)cc(C)n3c2NC2CCCC2)c1	/	.	/	/	?	?
SMILES	HepG2 viability	IL1B secr inh	TGFb inhibitor	TDP1 block	TDP1 cell CPT	TDP1 cell noCPT
O=C1CCC/C(=N/Nc2ccc(Cl)cc2)C1	.	.	?	.	16µM	7.3µM
CCN(CC)C(=O)c1ccc(COc2ccccc2Cl)cc1	.	-58.8	.	.	?	?
COC(=O)CN(c1ccc(F)cc1)S(=O)(=O)c1ccccc1	.	.	.	.	.	.
O=C1c2ccccc2N(Cc2ccc(Cl)cc2)C2=NCCN12	.	.	.	.	.	.
Cc1nccn1CCOc1ccccc1Cl	.	.	.	/	.	.
C=C(C)C(=O)Nc1ccc(OC(F)(F)C(F)F)c(NC(=O)C(=C)C)c1	.	.	.	12.6µM	.	.
CC[C@]1(c2ccccc2C)ON(c2ccccc2C(F)(F)F)C1=O	.	.	.	/	.	.
Cc1ccc(C(=O)N2C(=S)C(c3ccc(F)cc3)=NC23CCN(C)CC3)cc1	.	.	?	.	5.17µM	4.61µM
Cc1cc(N=Cc2c(O)n(-c3ccc(C)c(C)c3)c(=O)c3ccccc23)no1	/	/	/	.	/	/
Cc1ccc(Nc2nc(CSc3nnnn3C)cs2)cc1	.	.	.	.	.	?
CCOC(=O)c1ccc(N2C(=O)c3[nH]nc(-c4ccc(OC)cc4)c3C2c2cccc(O)c2)cc1 (configuration not stated)	10µM	/	15.8µM	.	18.4µM	20.6µM
COc1ccc(NC(=O)Nc2cccc([N+](=O)[O-])c2)cc1Cl	.	-84	?	.	18µM	9.2µM
CCc1ccccc1NC(=O)CSc1nnc(CC)c(CC)n1	.	/	.	.	.	.
COc1ccc(S(=O)(=O)Nc2ccc3c(c2)C(=O)N([C@@H](C)CO)C[C@@H](C)[C@H](CN(C)S(=O)(=O)c2ccc(F)cc2)OCCCC[C@H](C)O3)cc1	.	.	.	/	?	?
COc1ccc(NC(=O)N2CCCC(C(=O)NCc3ccccc3F)C2)cc1 (configuration not stated)	.	.	.	.	.	.
COc1ccc(OC)c(Nc2nc(N)c([N+](=O)[O-])c(NC3CCCCC3)n2)c1	.	.	.	/	8.2µM	?
CCn1c2c(c(=N)c3c1CCC3)CCC2	.	.	.	.	.	.
COc1cccc(NC(=S)N(C)C2CCN(C)CC2)c1	.	.	.	/	.	.
